# Hits are enriched below; roughly 2.5% of the tested compounds scored in any of these assays.
# Cruzain inh Det: inhibitors of Trypanosoma cruzi cruzain with detergent. purified cruzain, Z-FR-AMC fluorescence, 0.01% Triton. Potency, µM, without a hit: max response, negative = inhibition, actives largely listed as inhibitors. 200,000 tested, 0.43% active. AID 1478;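 also: plate controls were neutral wells for no effect and buffer without enzyme for full effect; nearly all actives have a fitted effect of over 40% in size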
# Target sequence (P25779 123-467 limits assumed): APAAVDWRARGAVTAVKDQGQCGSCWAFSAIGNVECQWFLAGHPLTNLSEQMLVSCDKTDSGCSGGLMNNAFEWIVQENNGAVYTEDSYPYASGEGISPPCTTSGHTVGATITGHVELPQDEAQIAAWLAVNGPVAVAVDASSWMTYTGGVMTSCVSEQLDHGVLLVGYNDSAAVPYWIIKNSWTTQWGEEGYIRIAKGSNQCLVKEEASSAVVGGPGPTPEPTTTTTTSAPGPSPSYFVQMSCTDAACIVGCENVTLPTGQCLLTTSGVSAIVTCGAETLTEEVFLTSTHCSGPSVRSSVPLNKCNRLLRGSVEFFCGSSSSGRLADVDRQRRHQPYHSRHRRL
#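 Enzyme 1.5 nM, Z-FR-AMC 2 uM, NaOAc 100 mM pH 5.5, DTT 5 mM, Triton X-100 0.01%; 15 min RT compound preincubation; kinetic ex360/em450, 60 s delta.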
# Cruzain noTriton: blocks cruzain activity in detergent-free assay | Potency, µM, for the others: max response, negative = inhibition, usual class: inhibitors | P25779 | AID 1476 | 200,000 tested, 2.3% active | purified cruzain, Z-FR-AMC fluorescence, no detergent;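 also: plate controls were enzyme without inhibitor for no effect and buffer without enzyme for full effect; nearly all actives have a fitted effect of over 40% in size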
#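 Detergent-free condition (0.00005% Triton X-100) in acetate buffer pH 5.5 with DTT. 1.5 nM enzyme and compound were pre-mixed 15 min, then 2 uM Z-FR-AMC substrate added; reaction progress from fluorescence change between first and third reads (60 s).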
# * marks the source's active call; other numbers are inactive results; ? = inconclusive; ! = not active in a repeat. Calls follow the shape of the dose curve; as a rule, active = well fitted curve in the direction sought with a large enough effect; inconclusive = small, poorly fitted or top-dose-only effect, or another doubt; inactive = no such curve, though single readings can be large; an effect the other way counts as inactive or inconclusive. Potency is read from the fitted curve at half-maximal effect.
SMILES,Cruzain inh Det,Cruzain noTriton
CC(C)c1ccc(NS(=O)(=O)c2ccc3nc(-c4ccccc4)[nH]c3c2)cc1,-8.8%,12.9%
O=C(c1ccc2c(c1)N(Cc1ccc(Cl)cc1)C(=O)c1ccccc1S2=O)N1CCN(c2ccccc2F)CC1 (configuration not stated),-1.3%,-14.9%
CN1[C@@H]2CC(OC(=O)[C@H](CO)c3ccccc3)C[C@@H]1[C@H]1O[C@H]12 (some centres not stated),-4.6%,4.8%
O=C(NCc1ccc(-c2nc3ccccc3s2)cc1)c1ccco1,-3.4%,25.1µM*
COc1cc(/C=N/Nc2ccc(Cl)cc2)ccc1OC(=O)c1cccs1,-3.0%,7.94µM*
COc1cccc(CNC(=O)C(NS(=O)(=O)c2cccs2)C(C)C)c1 (configuration not stated),-5.7%,-3.6%
Cc1ccc(-n2c3nc(=O)n(C)c(=O)c-3cc3ccccc32)c(C)c1,8.2%,-9.7%
Cc1ccc(N2CC(C(=O)Nc3nnc(SCC(=O)Nc4cc(C)on4)s3)CC2=O)cc1 (configuration not stated),0.3%,7.94µM*
O=C(Nc1nc(-c2ccc3ccccc3c2)cs1)C1CCN(S(=O)(=O)c2cccs2)CC1,-2.2%,3.16µM*
Cc1ccc(OCC(=O)Nc2ccc3nc(Nc4cccc(Cl)c4)cc(C)c3c2)cc1,2.8%,20µM*
O=C1/C(=C\c2ccc(-c3ccccc3Cl)o2)SC(=S)N1CC1CCCO1 (configuration not stated),-4.1%,15.8µM*
O=C(OCc1ccccc1Cl)c1ccc(-c2nnn(Cc3ccccc3Cl)n2)cc1,0.4%,-7.4%
CCOC(=O)c1sc(NC(=O)Nc2ccc(Cl)cc2)cc1C,-1.6%,-7.6%
O=C(c1csnn1)N1CCC2(CC1)CN(c1cccc(-c3ccccc3)c1)C2,-1.4%,?
Cc1nn(-c2ccccc2)c(Cl)c1C1C(C#N)=C(N)Oc2c1c(C)nn2-c1ccccc1 (configuration not stated),-1.6%,1.8%
CCc1ccc2c(O)c3c(cc2c1C(=O)OC)C(=O)c1c(O)ccc(O)c1C3=O,-8.6%,-4.5%
CN(C(=O)CSc1nc2ccccc2n1CC(=O)N(C)C1CCCCC1)c1ccccc1,-2.0%,-2.8%
O=C(N/N=C/c1c(O)n(CCC2=CCCCC2)c(=S)[nH]c1=O)c1ccccc1,2.5%,-4.1%
Cc1ccc(C)c(NC(=O)c2cc(S(=O)(=O)N3CCc4ccccc4C3)ccc2F)c1,1.7%,-3.0%
CC(CNC(=O)C(C)(C)C)NC(=O)C(C)(C)C (configuration not stated),-2.6%,5.01µM*
O=C(c1ccc(-c2ccc(Cl)cc2)o1)N1CCN(c2ccc([N+](=O)[O-])cc2Cl)CC1,-4.3%,7.94µM*
CCOC(=O)c1c(NC(=O)Nc2ccc(Cl)cc2)sc(C)c1C,-0.8%,25.1µM*
Cc1ccc(NC(=O)Cn2cc(S(=O)(=O)N3CCN(c4ccccc4F)CC3)c3ccccc3c2=O)cc1F,-1.9%,7.94µM*
COc1ccc(Cc2nc3c4cnn(-c5ccccc5Br)c4ncn3n2)cc1,-1.6%,0.4%
O=c1c2ccccc2c2c(O)nc(-c3ccccc3)n2n1Cc1ccccc1,0.7%,3.98µM*
SMILES,Cruzain inh Det,Cruzain noTriton
CC(C)CNC(=O)c1cc(-c2ccc(Cl)c(Cl)c2)on1,7.8%,12.6µM*
Cc1cccc(OCC(=O)NC(Cc2ccccc2)C(=O)O)c1 (configuration not stated),-2.5%,4.4%
COc1ccc(-c2cc(-c3ccc(C)cc3)nc(SCc3nnc(-c4ccccc4)o3)c2C#N)cc1OC,-0.9%,10µM*
CCCCCCSc1nc(N)c2c3c(sc2n1)CCCC3C (configuration not stated),-4.7%,-26.2%
COC(=O)c1ccc(C23CC4(C2)[C@H](CN(C)[C@@H]4c2ccccc2)C3c2ccccc2)cc1 (some centres not stated),-4.2%,1.4%
CC(C)(C)c1ccc(C(=O)Nc2cc(-c3ccccc3)nn2-c2ccccc2)cc1,0.4%,?
COc1ccc(CNC(=O)Cn2nc(C)n3cccc3c2=O)cc1,-7.1%,25.1µM*
O=C(COC(=O)/C=C/c1ccccc1)Nc1cc(C(F)(F)F)ccc1N1CCOCC1,-1.8%,-1.5%
O=C(Nc1nnc(CSCc2ccc(F)cc2)s1)c1ccc([N+](=O)[O-])cc1,-4.5%,25.1µM*
COc1ccccc1N1CCN(C(=O)CCc2c(C)nn(-c3ccc(N4CCCC4)nn3)c2C)CC1,-0.2%,-3.7%
O=C(NCCC1=CCCCC1)c1ccc2c(c1)N(Cc1ccc(Cl)cc1)C(=O)c1ccccc1S2(=O)=O,-1.3%,31.6µM*
O=C(Nc1nc(-c2ccccc2)cs1)C1CCCCN1S(=O)(=O)c1ccc(Cl)cc1 (configuration not stated),-2.9%,?
Cc1cc(C(=O)Cn2nc(C(=O)O)c3ccccc3c2=O)c(C)n1-c1ccccc1,-8.7%,25.1µM*
COc1ccc2c(c1)c(=O)c(S(=O)(=O)c1ccccc1)cn2CC(=O)Nc1ccc2c(c1)OCO2,-6.7%,8.5%
O=C(NCc1cccc(Cl)c1)c1cc2ccc3cccnc3c2[nH]1,-6.0%,-20.0%
Oc1c(Br)cc2oc3c(c2c1CNCc1ccccc1)CCCC3,-7.8%,31.6µM*
Cc1ccc(C)c(N2CCN(c3nc4c(S(=O)(=O)c5ccccc5)nnn4c4ccc(Cl)cc34)CC2)c1,0.2%,-8.8%
COc1ncc2nc(-c3cccs3)c(=O)n(CCc3ccccc3)c2n1,-1.2%,13.1%
CN1CCN(c2ncc3nc(CCc4ccccc4)c(=O)n(C)c3n2)CC1,-20.0%,-5.3%
CC(=O)c1cc(-c2ccccc2)n(CCC(=O)NCCc2ccccc2)c1C,-2.6%,-1.1%
COc1ccc(NC(=O)c2ccccc2NC(=O)CSc2ccccc2)cc1,-1.1%,-18.6%
CCOc1ccc(S(=O)(=O)NCCc2sc3nc(-c4ccc(C)cc4)nn3c2C)cc1,-6.0%,?
COc1ccc(C2c3cccn3CCN2S(=O)(=O)c2ccc([N+](=O)[O-])cc2)cc1 (configuration not stated),-3.2%,25.1µM*
O=C(Cn1ccn(-c2ccc(F)c(F)c2)c(=O)c1=O)c1ccc(F)cc1,-2.4%,4.7%
CCCN(CC1CC1)c1nc(C)nc(Nc2c(Cl)cc(Cl)cc2Cl)c1Cl,-1.7%,25.1µM*!
SMILES,Cruzain inh Det,Cruzain noTriton
Cc1cccc(C(=O)Nc2ccc(NC(=O)Cc3ccc(Cl)cc3)cc2)c1,0.8%,?
NC(=O)/N=N/C(N)=O,2.7%,-4.9%
CCc1ccc(C2=Nn3c(nnc3-c3cccs3)SC2)cc1,-9.8%,-8.2%
COc1ccc(OC)c(-n2cnnn2)c1,5.5%,2.2%
CC(C)c1ccc(NC(=O)Cn2cc(S(=O)(=O)N3CCN(c4ccccc4F)CC3)c3ccccc3c2=O)cc1,-2.1%,7.94µM*
Cc1c(Cl)cccc1NC(=O)CSc1ncc2c(n1)-c1ccccc1N(C)S2(=O)=O,-2.3%,8.5%
CCn1cc(C(=O)OCC(=O)Nc2ccc(C)c(Cl)c2)c(=O)c2ccc(C)nc21,-3.4%,-10.1%
CCOC(=O)c1ccccc1NC(=O)Cc1c(C(=O)O)c(C)cn1C,-0.6%,-9.2%
Cc1ccccc1NC(=O)CCC(=O)OCC(=O)c1ccc(-c2ccccc2)cc1,2.8%,12.6µM*
O=C(N/N=C/c1ccccc1Br)c1ccc(CSc2cccc3cccnc23)cc1,0.7%,10µM*

# Source: PubChem BioAssay
